Screening results (PubChem)
ST2 IL33 inh: inhibitors of human ST2 (IL1RL1) binding to IL-33, primary screen, biochemical, AlphaLISA; Interleukin-1 receptor-like 1 (Homo sapiens), Q01638; AlphaLISA ST2-Fc/biotin-IL-33 interaction, 1 h; inhibition, % for hits at 17 µM; actives 2.3% (n = 78,000); in the data active = inhibition above about 30%
Target sequence (Q01638 whole entry, looked up): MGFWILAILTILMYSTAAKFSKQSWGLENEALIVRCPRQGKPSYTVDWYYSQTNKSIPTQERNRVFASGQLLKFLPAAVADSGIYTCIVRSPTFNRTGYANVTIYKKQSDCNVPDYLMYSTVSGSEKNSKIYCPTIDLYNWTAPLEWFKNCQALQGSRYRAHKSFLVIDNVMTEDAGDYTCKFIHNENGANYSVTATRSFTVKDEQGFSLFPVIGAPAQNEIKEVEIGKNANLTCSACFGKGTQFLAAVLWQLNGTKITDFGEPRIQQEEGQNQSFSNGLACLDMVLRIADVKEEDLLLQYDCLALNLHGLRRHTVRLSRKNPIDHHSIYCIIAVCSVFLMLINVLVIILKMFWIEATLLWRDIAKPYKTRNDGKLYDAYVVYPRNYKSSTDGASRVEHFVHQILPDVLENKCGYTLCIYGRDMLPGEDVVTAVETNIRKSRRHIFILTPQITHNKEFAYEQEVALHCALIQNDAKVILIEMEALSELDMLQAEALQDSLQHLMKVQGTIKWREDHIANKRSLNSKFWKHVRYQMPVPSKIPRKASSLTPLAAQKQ
Large screens that a line does not name were inactive. The full list was thinned out, with hits kept by preference.

Cc1ccc(NC(=O)c2ccccc2C)cc1OCc1cc(=O)n2cccc(C)c2n1	ST2 IL33 inh 33.0%
CNc1nc(-c2cc(NC3CCNCC3)nc3[nH]ccc23)nc2c1CCC2	ST2 IL33 inh 37%
Cc1ccc(O)c(C=Nc2ccc(Br)c3cccnc23)c1	ST2 IL33 inh 97%
O[C@@H]1C[C@@H](c2nc(-c3ccccc3)no2)N(Cc2c[nH]c3ccccc23)C1	ST2 IL33 inh 38%
O=C(NCCCN1CCN(c2ccc(F)cc2)CC1)C1CCCN1c1nnc(N2CCCC2=O)s1 (centres undefined)	none
CCOC(=O)C1CCCN(C(=O)c2cn(C)c(=O)c3cc(OC)c(OC)cc23)C1 (centres undefined)	ST2 IL33 inh 35%
CNCc1cc(-c2cccc(-n3nc(C)cc3C)c2)ccc1OC	none
Cc1ccc(CN2CCCC(CO)C2)cc1 (centres undefined)	none
COc1c2c(cc3ccc(=O)oc13)C=CC(C)(C)O2	none
Cc1ccc2oc(CN3CCOC(CN)C3)c(C)c2c1 (centres undefined)	none
Cc1cccc(C(NC2CCN(C(=O)C(C)C)CC2)c2cccs2)c1 (centres undefined)	none
CN1C(=O)CC(CC(=O)N2CCC(N3CCSCC3)CC2)(c2ccc(-c3ccccc3)cc2)C1=O (centres undefined)	none
COc1cc(/C=C2/SC(=O)NC2=O)c([N+](=O)[O-])cc1OC	none
O=[N+]([O-])c1c(Cl)ncnc1N1CCCCCC1	none
O=C(N[C@H]1CO[C@H]2[C@@H]1OC[C@@H]2Nc1nccc(-c2cccs2)n1)c1ccc2c(c1)OCO2	none
CC(=O)NC1=NC(=O)/C(=C/c2ccc(-c3cccc(Cl)c3)o2)S1	none
CC(=O)Sc1nc(O)c(C=C2C=c3ccc(C)cc3=NC2=O)[nH]1	ST2 IL33 inh 31%
CCN(CC)CCn1ccnc1-c1cc2ccc(F)cc2[nH]c1=O	none
COc1ccc(OCCN(C)Cc2ccccc2)cc1	none
NC(=O)CSc1nc2c(sc3ccccc32)c(=O)n1CCCC(=O)NC1CCCCC1	none
O=[N+]([O-])c1ccc(C2Nc3c(cccc3[N+](=O)[O-])C3C=CCC32)cc1 (centres undefined)	ST2 IL33 inh 45.0%
O=C(CCCN1C(=O)S/C(=C\C=C\c2ccccc2)C1=O)Nc1ccc(C(=O)O)cc1	ST2 IL33 inh 32%
O=[N+]([O-])c1ccc(CN2C[C@H](O)C[C@H]2c2nc(-c3ccc(OC(F)(F)F)cc3)no2)cc1	none
COc1ccc(/C=C2/SC(=O)N(CCC(=O)Nc3ccccc3Br)C2=O)cc1	none
O=C1NC(=Nc2ccccc2)S/C1=C/c1cc(Br)ccc1O	ST2 IL33 inh 36%
COc1cc(Br)c(Br)c(C=Nc2cc(C)ccc2O)c1O	none
COc1cc2c(cc1OC)CN(Cc1ccc(Cl)c(Cl)c1)CC2	none
O=c1[nH]c2c(s1)C1c3cc([N+](=O)[O-])ccc3OCC1CS2 (centres undefined)	none
COc1cccc(C2C(C(=O)OC3CCCCC3)=C(C)Nc3ncnn32)c1OC (centres undefined)	none
O=C(O)CC1(c2ccccc2)C(=O)c2ccccc2C1=O	none
O=C(CNS(=O)(=O)c1ccc(Br)s1)N1CCN(Cc2ccccc2)CC1	none
Cc1noc(C)c1S(=O)(=O)N1CCC(C(=O)Nc2ccc(Cl)cc2)CC1	none
COc1ccccc1N1C(=O)C2C(C(C)=O)=NN(c3ccc(Br)cc3)C2C1=O (centres undefined)	none
Cc1[nH]n(-c2ccccc2)c(=O)c1C=Nc1c(C)[nH]n(-c2ccccc2)c1=O	none
CCn1ccnc1CN1CCC(CCC(=O)N2CCN(c3ccccc3)CC2)CC1	none
COc1ccc(N2CCN(C(=O)c3cn(C)c(=O)c4cc(OC)c(OC)cc34)CC2)cc1	ST2 IL33 inh 46%
C=CCOc1ccc(C=Nc2ccc(C(C)C)cc2)c(O)c1	ST2 IL33 inh 41.0%
O=C(CC1CCCCC1)Nc1cccc([N+](=O)[O-])c1	none
CC1CN(C(=O)c2cccc(F)c2)C(C)CN1C(=O)c1cccc(F)c1 (centres undefined)	ST2 IL33 inh 85.0%
O=C(Nc1c(F)c(F)c(F)c(F)c1F)C1CCCO1 (centres undefined)	none
COc1ccc(CNc2ccc3c(c2)ncn3C2CCCCC2)cc1	ST2 IL33 inh 39.0%
C=CCOc1ccc(C=Nc2ccc(C)c(Cl)c2)c(O)c1	ST2 IL33 inh 92.0%
CCCCN(C)S(=O)(=O)c1ccc(C(=O)Nc2nnc(-c3cc(OC)cc(OC)c3)o2)cc1	none
COC(=O)C1=C(NC(=O)c2ccccc2Br)CCS1	ST2 IL33 inh 31%
CCOC(=O)C1CCCN(C(=O)c2cn(CC(C)C)c(=O)c3cc(OC)c(OC)cc23)C1 (centres undefined)	none
CCc1nccn1CCCN1CC(C(=O)O)CC1=O (centres undefined)	none
O=C1Nc2ccccc2C(O)(C(=O)NCCCN2CCCCCC2)N1c1ccc(Cl)cc1 (centres undefined)	none
Oc1cccc(C=Nc2ccc(Cl)c(Cl)c2)c1O	none
NC1=NC(=O)/C(=C\c2ccc(-c3ccc(Cl)c([N+](=O)[O-])c3)o2)S1	ST2 IL33 inh 40%
COc1ccc(/C=C2\N=C(c3cccc(C)c3)OC2=O)c(OC)c1OC	ST2 IL33 inh 48%
COc1ccccc1N=Cc1cccc([N+](=O)[O-])c1O	none
COc1ccccc1N1CCN(Cc2cc([N+](=O)[O-])c(O)c3ncccc23)CC1	ST2 IL33 inh 34%
O=C(CSc1nc2ccccc2o1)Nc1ccccc1	none
Cc1c(NC(=O)c2ccccc2)cccc1[N+](=O)[O-]	none
O=c1oc2ccc(Cl)cc2nc1C=C(O)c1ccc(Br)cc1	none
O=C(Nc1cccc2nccnc12)c1ccccc1	none
Nc1cccc(-c2cccc(OCc3ccccc3)c2)n1	none
CCn1cc(C(=O)N2CCC(C)CC2)c2cc(OC)c(OC)cc2c1=O	none
Nc1ccc(N2C(=O)c3ccccc3C2=O)c(Cl)c1	none
CC1=C(C(=O)OCCc2ccccc2)C(c2ccc(N(C)C)cc2)C2=C(CC(C)(C)CC2=O)N1 (centres undefined)	none
CSc1cccc(NC(=O)CNS(=O)(=O)c2cccs2)c1	none
CCOC(=O)c1c(NC(=O)CSc2cn(C)c3ccccc23)sc2c1CCCC2	none
COc1ccc(N2CCN(c3ncnc4sc(C(=O)N5CCC(C)CC5)c(C)c34)CC2)cc1	none
COc1cc(C(=O)N2CCN=C2SCc2ccccc2C)cc(OC)c1OC	none
O=C(Nc1ccccc1)c1cc([N+](=O)[O-])ccc1Cl	none
CC(C(=O)N1CCCc2c1c(=O)oc1ccc(O)cc21)N1CCN(c2cccc(Cl)c2)CC1 (centres undefined)	none
CCN(c1ccccc1)S(=O)(=O)c1ccc2c(c1)CCC(=O)N2	none
Cc1cccn2c(=O)c(C=Nc3ccccc3)c(NCc3ccccc3)nc12	ST2 IL33 inh 39%
Cc1cccc(/C=C2\N=C(c3ccc4c(c3)OCO4)OC2=O)c1	none
NCCCNc1ccc(Cl)cc1[N+](=O)[O-]	none
Cc1c(C(=O)N2CCN=C2SCc2ccccc2)cccc1[N+](=O)[O-]	none
c1cnn(CC2(CNC3CCCNC3)CC2)c1 (centres undefined)	none
O=S(=O)(Nc1ccccc1F)c1ccc(Br)s1	none
Cn1nc(C(=O)NCc2ccc(F)cc2)c2c1CCC(NC1CCN(Cc3ccccc3)CC1)C2 (centres undefined)	none
CCOc1ccc(-n2c3nc(=O)n(C)c(=O)c-3cc3ccccc32)cc1	none
COC(=O)c1c(C)oc2ccc(NS(=O)(=O)c3ccccc3)cc12	none
O=C(Nc1ccc2oc(-c3cc(F)c(F)cc3Cl)nc2c1)c1cccnc1	none
COc1ccc2cc3cc(C(=O)NC4CC4)sc3nc2c1	none
O=S1(=O)N=C(c2cccc(Cl)c2)Nc2ccccc21	none
O=C(CSc1nnnn1-c1cccc(Cl)c1)Nc1ccc(Cl)cc1	none
O=C1c2cc3ccccc3cc2C(=O)N1c1cccc(Br)c1	none
COc1cc(C=O)cc(C=O)c1O	none
CCCCNc1nc2c(c(=O)n(C)c(=O)n2C)n1Cc1cccc(Cl)c1	none
CN(c1ncccc1C(=O)N1CCC(N2CCCC2=O)CC1)C1CCCCC1	none
CN(CCc1ccccc1)[C@@H]1[C@H](O)[C@H](CO)O[C@@H]1CNC(=O)Nc1cccc(Cl)c1	none
